From PubChem BioAssay (NCI)
This is part of a sample that, as a whole, favours compounds with a hit. Of some 83,000 tested, about 20% had one in any assay.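 The endpoint reported here, percent growth, reads 100 for growth as untreated, 0 for no net growth and -100 for all cells dead.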 Activity calls are given as the source filed them. The calls were made as follows: active = growth percent below 10; inactive = the rest.

Columns and labels:
Assay in all cases: NCI-60 one-dose screen, 48 h (100 = growth as untreated, 0 = no growth, -100 = all killed)
Conditions in all cases: 10 µM unless noted
HCT-15 colon = test system: HCT-15 colon
HT29 colon = test system: HT29 colon
SNB-75 CNS = test system: SNB-75 CNS
SNB-19 CNS = test system: SNB-19 CNS
U251 CNS = test system: U251 CNS
PC-3 prostate = test system: PC-3 prostate
SK-MEL-5 melanoma = test system: SK-MEL-5 melanoma
LOX IMVI melanoma = test system: LOX IMVI melanoma
SK-MEL-28 melanoma = test system: SK-MEL-28 melanoma

Measured: growth

CCCCC[C@H]1C/C=C2/C(=O)C(Cl)=C[C@@H]2C/C=C\CCCC(=O)O1
active: HCT-15 colon -61.9% | HT29 colon -22.6% | SNB-75 CNS 5.2% | SNB-19 CNS -73.4% | U251 CNS -91.7% | PC-3 prostate -46.6% | SK-MEL-5 melanoma -77.5% | LOX IMVI melanoma -85.2% | SK-MEL-28 melanoma -64.7%

O=C(NO)c1ccc(Cn2c(=O)n(CCc3ccc(O)cc3)c(=O)c3ccccc32)cc1
inactive: HCT-15 colon 96.5% | HT29 colon 92.2% | SNB-75 CNS 47.8% | SNB-19 CNS 44.1% | PC-3 prostate 38.7% | SK-MEL-5 melanoma 42.1% | LOX IMVI melanoma 22.4% | SK-MEL-28 melanoma 17.5%
active: U251 CNS 8.31%

Cc1ccc(N(CC(=O)Nc2ccc(S(=O)(=O)NC3CCN(C)CC3)cc2)S(=O)(=O)c2ccc(Cl)cc2)cc1
active: SK-MEL-5 melanoma -9.84% | LOX IMVI melanoma -58.1% | SK-MEL-28 melanoma -68.3%
inactive: HCT-15 colon 90.6% | HT29 colon 10.2% | SNB-75 CNS 58.7% | SNB-19 CNS 88.3% | U251 CNS 19.5% | PC-3 prostate 84.1%

COc1cnc2c(c1)C(=O)c1c-2n(CCCNC(C)C)c(=O)c2cc([N+](=O)[O-])ccc12
active: HCT-15 colon -56.2% | HT29 colon -33.7% | SNB-75 CNS -79.2% | SNB-19 CNS -44.7% | U251 CNS -80.6% | PC-3 prostate -54.3% | SK-MEL-5 melanoma -98.9% | LOX IMVI melanoma -86.9% | SK-MEL-28 melanoma -62.6%

C=CC(=O)N[C@H](Cc1ccc(-c2cc(Cl)cc(Cl)c2)cc1)[C@H](O)[C@@H](O)C(=O)O
inactive: HCT-15 colon 96% | HT29 colon 81.5% | SNB-75 CNS 87% | SNB-19 CNS 99.5% | U251 CNS 80.2% | PC-3 prostate 63.9% | SK-MEL-5 melanoma 91.6% | LOX IMVI melanoma 95.6% | SK-MEL-28 melanoma 106%

CCOC(=O)N1CCN(CCCCOc2ccc(C(C)(C)CC)cc2)CC1
inactive: HCT-15 colon 87.7% | HT29 colon 78.1% | SNB-75 CNS 106% | SNB-19 CNS 108% | U251 CNS 88.5% | PC-3 prostate 71.5% | SK-MEL-5 melanoma 88.6% | LOX IMVI melanoma 99.7% | SK-MEL-28 melanoma 100%

Cc1cc(N(CCCNc2ccnc3cc(Cl)ccc23)Cc2ccco2)nc(N2CCOCC2)n1
inactive: HCT-15 colon 54.9% | HT29 colon 34.9% | SNB-75 CNS 73.5% | SNB-19 CNS 78.1% | U251 CNS 84% | PC-3 prostate 62.2% | SK-MEL-5 melanoma 54.5% | LOX IMVI melanoma 66% | SK-MEL-28 melanoma 77.6%

CCNCCCn1c2c(c3ccc([N+](=O)[O-])cc3c1=O)C(=O)c1cc(OC)cnc1-2
active: HCT-15 colon -12% | HT29 colon -11% | SNB-75 CNS -23.8% | U251 CNS -73.3% | PC-3 prostate 1.89% | SK-MEL-5 melanoma -97.3% | LOX IMVI melanoma -91% | SK-MEL-28 melanoma -31.5%
inactive: SNB-19 CNS 10.6%

C[C@@H]1CCCCCCCCC[C@H](O)C(=O)C[C@@H](SC[C@@H](O)C(=O)O)C(=O)O1
inactive: HCT-15 colon 87.3% | HT29 colon 82.1% | SNB-75 CNS 95.2% | SNB-19 CNS 102% | U251 CNS 89.4% | PC-3 prostate 83% | SK-MEL-5 melanoma 104% | LOX IMVI melanoma 71.8% | SK-MEL-28 melanoma 107%

O=P(O)(c1ccccc1)c1ccccc1I
inactive: HCT-15 colon 111% | HT29 colon 80% | SNB-75 CNS 84% | SNB-19 CNS 103% | U251 CNS 89.3% | PC-3 prostate 82.1% | SK-MEL-5 melanoma 96.8% | LOX IMVI melanoma 93.8% | SK-MEL-28 melanoma 108%

CCC(c1ccc(OC)cc1)C(CC)c1ccc(O)c(CN2CCCCC2)c1 (stereo unspecified)
inactive: HCT-15 colon 33.6% | HT29 colon 24.7% | SNB-75 CNS 94.5% | SNB-19 CNS 90.6% | U251 CNS 72.8% | PC-3 prostate 54.3% | SK-MEL-5 melanoma 30.6% | LOX IMVI melanoma 75.9% | SK-MEL-28 melanoma 41.6%

Cn1cc(-c2csc(-c3cn(CCN)c4ccc(F)cc34)n2)c2cccnc21
inactive: HCT-15 colon 55.9% | HT29 colon 74.7% | SNB-75 CNS 75.7% | SNB-19 CNS 77.7% | U251 CNS 81.4% | PC-3 prostate 61.3% | SK-MEL-5 melanoma 57% | LOX IMVI melanoma 60.4% | SK-MEL-28 melanoma 98.2%

CCCCCCCN(CCCCCCC)C(=N)c1ccnc2ccccc12
active: HCT-15 colon -72.1% | HT29 colon -50.2% | SNB-75 CNS -68.3% | SNB-19 CNS -51.1% | U251 CNS -87.5% | PC-3 prostate -22.4% | SK-MEL-5 melanoma -98.3% | LOX IMVI melanoma -94.4% | SK-MEL-28 melanoma -74.1%

C[C@@H](C(=O)O)c1ccc2c3cc(Cl)ccc3n(Cc3cc(=O)oc4ccc(Cl)cc34)c2c1
inactive: HCT-15 colon 99.1% | HT29 colon 96.9% | SNB-75 CNS 90.8% | SNB-19 CNS 101% | U251 CNS 101% | PC-3 prostate 98.3% | SK-MEL-5 melanoma 98.4% | LOX IMVI melanoma 96.4% | SK-MEL-28 melanoma 99.9%
